Bioassay records (PubChem BioAssay)
HT1080NT lethal = kills 2HG-producing HT-1080-NT fibrosarcoma cells. HT-1080-NT fibrosarcoma viability, CellTiter-Glo ATP luminescence, 48 h. Potency, µM (doses to about 46.1 µM), for inactives: at the top dose activity, negative = less viability, most hits filed as cytotoxic. 360,000 tested, 1.6% active;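 note: NT is the 2HG producing partner of a matched IDH1 knockdown line; 0% = DMSO-treated cells and -100% = media-only wells without cells; nearly all actives have a fitted effect of over 55% in size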
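Compounds were tested in concentration-response format on HT-1080-NT cells for 48 hours at 37 degrees C. Cell viability came from CellTiter-Glo luminescence; curves were classified by r2, response magnitude and activity.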
TGFb SMAD3 inh = inhibitors of TGF-b signaling. HepG2 CAGA-GFP TGF-b/SMAD3 reporter, GFP fluorescence, 18 h; TGF-beta stimulated, 500 pg/mL final. Potency, µM (doses to about 46.1 µM), inactives show top-dose activity, negative = inhibition, most hits filed as inhibitors. 410,000 tested, 1.2% active; note: % is set by controls: 0 for no effect and ±100 for the full control effect; nearly all actives have a fitted effect of over 65% in size
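Smad-responsive CAGA-GFP expression was quantified in HEPG2 cells exposed to compounds and 500 pg/mL final TGF-beta for 18 h at 37 degrees C; unstimulated wells defined full inhibition.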
HT1080 IDH1KD tx = kills HT-1080 cells with IDH1 knockdown; HT-1080 IDH1 knockdown viability, ATP luminescence, 48 h; Potency, µM (top dose mostly 46.1 µM), for inactives: at the highest dose activity, negative = toxicity, hits mostly cytotoxic; 360,000 tested, 2% active; AID 686971;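 note: 0% = DMSO wells and -100% = cell-free medium wells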
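HT-1080-IDH1KD cells (IDH1 knocked down), 750/well in RPMI with 5% FBS, treated with compound 48 h at 37 degrees C. Viability by CellTiter-Glo luminescence, normalised to DMSO and no-cell wells; concentration-response curves classed.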
ATXN viability = viability counter-screen for ATXN expression inhibitors | S2 cells (HEK-293 line with an ATXN2-luciferase reporter) viability, CellTiter-Fluor protease fluorescence, 24 h | Potency, µM (series often up to 56.7 µM), actives largely listed as cytotoxic | 400,000 tested, 0.49% active; note: nearly all actives have a fitted effect of over 40% in size
ATXN2 expr inh = inhibitors of ATXN2 expression | HEK-293 ATXN2-luciferase reporter, luminescence, 24 h | Potency, µM (doses to about 57 µM), without a hit: top-dose activity change, negative = inhibition, usual class: inhibitors | 360,000 tested, 0.72% active | AID 1745845; note: % is set by controls: 0 for no effect and ±100 for the full control effect; nearly all actives have a fitted effect of over 55% in size
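ATXN2-luciferase reporter cells (luciferase flanked by upstream and downstream ATXN2 gene portions) were treated 24 h at 37 °C with compounds at up to 57 uM. SteadyGlo luminescence gave expression; GF-AFC fluorescence gave viability.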
HepG2 viability = HepG2 cytotoxicity, counter-screen for TGF-b inhibitors | 410,000 tested, 0.76% active | Potency, µM (top dose mostly 46.1 µM), for the others: at the top dose activity change, negative = cytotoxicity, hits mostly cytotoxic | AID 588856 | HepG2 CAGA-GFP viability, ATP luminescence, 18 h
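CellTiter-Glo luminescence gave cytotoxicity after 18 hours at 37 degrees C. The cells were HepG2 CAGA-GFP in 1% FBS DMEM, stimulated with 500 pg/mL TGF-beta after compound addition. %Activity was normalised to no-cell wells (complete cell-killing) and DMSO (no toxicity), and curves were fitted and classified.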
* = called active by the depositor; i = inactive; ? = inconclusive; · = no result given; [ ] = dose if it differs, or a comment. Sampled rows, rich in hits. Any-hit rate of the full collection: about 3.8%. Calls come from the whole dose curve; as a rule, active = well fitted curve in the direction sought with a large enough effect; inconclusive = small, poorly fitted or top-dose-only effect, or another doubt; inactive = no such curve, though single readings can be large; an effect the other way counts as inactive or inconclusive. Potency is the fitted concentration of half-maximal effect.

SMILES	HT1080NT lethal	TGFb SMAD3 inh	HT1080 IDH1KD tx	ATXN viability	ATXN2 expr inh	HepG2 viability
CCOC(=O)c1ccccc1OC(=O)NNc1ccccc1	5.8µM*	4%	12µM*	?	?	3%
CC(=O)O[C@H]1C(=O)[C@@]2(C)C([C@H](OC(=O)c3ccccc3)[C@]3(O)C[C@H](OC(=O)[C@H](O)[C@@H](NC(=O)Cc4ccccc4)c4ccccc4)C(C)=C1C3(C)C)[C@]1(OC(C)=O)CO[C@@H]1C[C@@H]2O (some centres undefined)	0.52µM*	?	?	?	0%	-19%
C[C@@H]1O[C@@H](O[C@H]2C[C@@H](O)[C@]3(CO)[C@@H]4C(CC[C@]3(O)C2)[C@@]2(O)CC[C@H](C3COC(=O)C3)[C@@]2(C)C[C@H]4O)[C@H](O)[C@H](O)[C@H]1O (some centres undefined)	5.2µM*	?	1.3µM*	?	1.6µM*	-55%
Cc1nn(C(C)(C)C)c(C)c1/C=N/OC(=O)Nc1ccc(Cl)c(Cl)c1	-4%	18µM*	-4%	i	·	-78%
O=c1[nH]c2ccccc2n1C1CCN(C(c2cccs2)c2nnnn2Cc2ccccc2)CC1 (centres undefined)	18µM*	?	16µM*	·	?	-31%
COc1ccc(/C=C/C2=CCN(C)CC2)cc1	-5%	17%	3%	i	·	-13%
O=C(O)c1ccc(=O)[nH]c1	·	·	·	i	12%	·
COC1=C[C@@H]2C3=C([C@@H]2C1=O)[C@@H](NC(C)=O)CCc1cc(OC)c(OC)c(OC)c13	10%	2%	-10%	i	9%	-7%
COC(=O)C1=C(c2ccccc2)C[C@@H]2CC[C@H]1N2C(=O)N1CCOCC1	6%	6%	2%	i	2%	5%
C[n+]1c2ccccc2nc2ccc(NCCO)cc21	-12%	-8%	-20%	13µM*	-34%	-36%
CC(C)OP(=O)(OC(C)C)C(O)c1ccc2c(c1)OCO2 (centres undefined)	4%	10%	19%	i	0%	17%
Cc1ccc(S(=O)(=O)c2nnn3c2nc(N2CCC(C(N)=O)CC2)c2cc(Cl)ccc23)cc1C	·	38%	·	i	?	-10%
O=C(Cn1c(=O)oc2cc(S(=O)(=O)N3CCCCCC3)ccc21)NCc1ccccc1Cl	·	?	·	·	·	-43%
O=C(O)c1ccc(-[n+]2c(-c3ccccc3)cc(-c3ccccc3)cc2-c2ccccc2)cc1	6%	24%	16%	i	0%	21%
CC(=O)O[C@H]1[C@H]2O[C@]23[C@@H]2CC[C@]4(O)C[C@@H](O)CC[C@]4(C)C2CC[C@]3(C)[C@H]1c1ccc(=O)oc1 (some centres undefined)	0.82µM*	3.5µM*	0.015µM*	?	0.32µM*	-60%
O=C(COc1ccc(Cl)cc1)N(c1ccc(Cl)cc1)C1CN2CCC1CC2 (centres undefined)	16µM*	14µM*	15µM*	?	-26%	-97%
O=c1[nH]c2ccccc2n1C1CCN(C(CCc2ccccc2)c2nnnn2C2CCCCC2)CC1 (centres undefined)	9%	?	16%	·	14µM*	-7%
O=C1NC(=O)C(CCc2ccncc2)(Cc2cccc(Cl)c2Cl)C(=O)N1c1ccc(Br)cc1 (centres undefined)	16µM*	-10%	8.2µM*	?	-6%	-3%
COc1ccc(N/N=C/c2c(O)n(-c3cccc(C)c3)c(=O)[nH]c2=O)cc1	12µM*	-20%	12µM*	i	-29%	-26%
O=[N+]([O-])c1ccc(Cl)c([N+](=O)[O-])c1	5.2µM*	5µM*	18µM*	18µM*	?	7.1µM*
CC1CCC(C(C)C)C(OC(=O)Cn2c(COc3ccccc3)[n+](C)c3ccccc32)C1 (centres undefined)	12µM*	13µM*	12µM*	25µM*	?	20µM*
O=C(NC1C=CS(=O)(=O)C1)c1sc2ccccc2c1Cl (centres undefined)	16µM*	-2%	11µM*	i	?	-20%
COCCCn1c(N)c(C(=O)OCCOC)c2nc3ccccc3nc21	18%	-23%	15%	i	-11%	-3%
O=c1[nH]c(O)c(C=NC2CCCCC2)c(=O)[nH]1	5%	5%	-1%	?	0%	0.63µM*
O=C(Nc1ccc(F)cc1)[C@@H](c1ccccc1)N1Cc2ccccc2C1=O	·	-19%	·	?	-10%	-20%
